Source: PubChem BioAssay
Cycloheximide cs: Cycloheximide Counterscreen for Small Molecule Inhibitors of Shiga Toxin; AID 2314, 2010; cell reporter, cycloheximide protein synthesis inhibition counterscreen; max response, %; actives 12% (n = 300,000); in the data active = max response mostly above about 13%, no sharp cut-off; inactive = mostly below about 14%; also: read at 38.3 µM for the half of the compounds with a filed dose; 0% is about no effect
Pf growth 96h: Primary qHTS for delayed death inhibitors of the malarial parasite plastid, 96 hour incubation; P. falciparum luciferase reporter growth, 96 h; Potency, µM (top dose mostly 28.7 µM), for the others: at the highest dose activity change, negative = inhibition, most hits filed as inhibitors; actives 6.9% (n = 320,000); also: potency is read from the fitted curve at half-maximal effect; % is scaled to controls: 0 for no effect and ±100 for the full control effect
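Infected RBCs, 2% Hct / 0.05% parasitemia final; luciferase-reporter P. falciparum; cpd 96 h, 37 C, 5% CO2; luciferase detection reagent; luminescence.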
Shiga inhibitor: A qHTS for Small Molecule Inhibitors of Shiga Toxin | Vero cells, Shiga toxin protein synthesis inhibition reporter | inhibition, % at 38.7 µM | actives 9.2% (n = 290,000) | AID 2315, 2010; in the data active = inhibition mostly above about 28%, no sharp cut-off; inactive = mostly below about 43%; also: 0% is about no effect
Pf growth 48h: Primary qHTS for delayed death inhibitors of the malarial parasite plastid, 48 hour incubation | Potency, µM (series often up to 28.7 µM), inactives show at the top dose activity change, negative = inhibition, hits mostly inhibitors | AID 504832, 2011 | P. falciparum luciferase growth in erythrocytes, 48 h | actives 5.9% (n = 310,000); also: potency is read from the fitted curve at half-maximal effect; % is scaled to controls: 0 for no effect and ±100 for the full control effect
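Read-out is firefly luciferase luminescence from an integrated reporter in P. falciparum, so falling signal marks reduced parasite growth. Infected erythrocytes were at 2% hematocrit and 0.1% parasitemia (final) in Albumax-supplemented RPMI 1640.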
HCMV inh: qHTS Assay for inhibitors of the human cytomegalovirus (HCMV); AID 1259415, 2018; HFF cells, HCMV-luciferase reporter, 72 h; hits give low values; activity change, negative = inhibition, % at 57.5 µM; actives 4.5% (n = 410,000); in the data active = activity change below about -60%; inconclusive = no clear call, values can overlap the other calls; inactive = above about -39%; also: % is scaled to controls: 0 for no effect and ±100 for the full control effect
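Inhibition of viral replication was scored as loss of reporter luminescence in HFFs infected with HCMV-luciferase (MOI 1 PFU/cell) for 72 h; compounds tested at 2 doses, normalized to buffer and Salinomycin controls.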
Active calls of the source: *; u = inconclusive; x = not tested or not shown; + = active, no number; [ ] = another dose, or the depositor's remark. An excerpt weighted towards active compounds, which were near 20% of everything screened. Unless noted, calls follow the shape of the dose curve; as a rule, active = well fitted inhibition curve with a large enough effect; inconclusive = small, poorly fitted or top-dose-only effect, or another doubt; inactive = no such curve, though single readings can be large or run the other way.

SMILES	Cycloheximide cs	Pf growth 96h	Shiga inhibitor	Pf growth 48h	HCMV inh
CC(C)(C)c1nnc(NC(=O)c2cccnc2Cl)s1	13	41%	5	51%	35
Cc1cccn2c(=O)c(/C=C(\C#N)C(=O)NCc3ccco3)c(N3CCCCC3)nc12	-1	2.9µM*	-2	u	u
Cc1ccccc1-c1nn(-c2ccc(F)cc2F)cc1CNCCCN(C)C	-2	u	-8	2.6µM*	u
CC(=O)Nc1ccc(NC(=O)COC(=O)C2c3ccccc3Oc3ccccc32)cc1	-2	39%	-17	2%	-19
COc1ccccc1NC(=O)COC(=O)c1oc2ccccc2c1C	4	-20%	-8	-19%	58
O=C(Nc1ccnn1C1CCN(C2CCCCC2)CC1)c1cccc(F)c1	-4	23%	8	-3%	-16
CC(=O)NCCN=C(C)c1sc2ccccc2c1O	24*	-18%	+	81%	114
CC(C)(C)OC(=O)N[C@@H]1C=CC(=O)C1	x	x	x	x	-18
C=CCn1c(SCC(=O)NCCCC)nc2scc(-c3ccco3)c2c1=O	-1	u	-3	13µM*	18
Cc1ccc(C(=O)OCC(=O)NCc2cccs2)cc1C	14*	30%	11	40%	-11
COc1ccc(NS(=O)(=O)c2cccc(C(=O)N/N=C/c3cn(-c4ccccc4)nc3-c3ccc(OC)cc3)c2)cc1	9	u	5	2.3µM*	-28
CN(C)C(CNC(=O)CN1C(=O)NC2(CCc3ccccc32)C1=O)c1ccco1 (stereo not given)	-3	-12%	-19	-3%	-38
CCCCCCCOc1ccc(OC(=O)c2ccncc2)cc1	-1	7%	25	x	-64*
FC(F)(F)c1nc2ccccc2[nH]1	1	59%	-5	56%	14
CSCC[C@H](NC(=O)[C@@H]1Cc2c([nH]c3ccccc23)C2c3ccccc3C(=O)N21)C(=O)NCC1CCCO1 (stereo not given in full)	2	9.3µM*	-2	u	-21
COc1ccccc1CN1C[C@@H]2C[C@@H](c3[nH]c4ccc(C)cc4c3C)N3CCC[C@@]23C1=O	7	-14%	-10	7.4µM*	11
Cc1ccc(S(=O)(=O)NCCOc2nc(N(C)C)nc(N(C)C)n2)cc1	-2	u	8	-21%	0
O=C(Nc1ccccc1)N1CCN(c2ccc(F)cc2)CC1	24	u	21	13µM*	-40
CCOC(=O)Nc1ccc2c(c1)nc(CN1CCN(C(C)=O)CC1)n2C	-3	28%	3	9%	35
CCCCN(C)C(=O)c1cc2cc3cc(OC)ccc3nc2o1	42*	30%	63*	u	12
COc1ccc2nc(SCC(=O)NC(C)(C)C)[nH]c2c1	8	-29%	56	30%	18
Fc1ccccc1NC(=S)N(CCCN1CCOCC1)Cc1cccnc1	-4	u	-9	-6%	18
Cc1cnc(NC(=O)C2CC=CCC2)s1 (stereo not given)	24*	28%	45*	59%	-30
O=C(c1cc(COc2ccccc2)on1)N1CCCC(CN2CCOCC2)C1 (stereo not given)	26*	-16%	31*	-4%	u
CN=c1scc(-c2ccccc2F)n1/N=C/c1ccc[nH]1	-23	28%	-39	41%	-99*
SMILES	Cycloheximide cs	Pf growth 96h	Shiga inhibitor	Pf growth 48h	HCMV inh
CCN(CC)CCNC(=O)c1cn(CC)c2ccc(S(=O)(=O)N3CCc4ccccc4C3)cc2c1=O	7	1µM*	-7	u	-5
O=C(CCSc1nc(-c2ccco2)cc(C(F)(F)F)n1)NCCc1ccccc1	33*	3%	54	u	17
CCOc1ccc(CCNC(=O)C2=C(C)C(=O)OC23CCCCC3)cc1	x	x	x	x	-30
CC(CCc1ccccc1)NC(C)C(O)c1ccc(O)cc1 (stereo not given)	-3	1.9µM*	-9	u	-36
CCCCCN=Cc1c(C)[nH]n(-c2nc3ccccc3s2)c1=O	16*	1%	9	-42%	-2
Cc1ccc2c(c1)[C@H]1[C@H](CO2)[C@H](c2ccccc2)[C@]2(C)C(=O)N(Cc3ccccc3)CC(=O)N12	x	x	x	x	-7
CCO[C@H]1OC(C(=O)N2CCN(Cc3ccc4c(c3)OCO4)CC2)=C[C@@H](C2CCCCC2)[C@@H]1CCCO	-1	4.1µM*	-9	u	-12
CC1(C(=O)NCc2ccccc2Br)CCN1Cc1c(F)cccc1F (stereo not given)	x	x	x	x	-61*
O=C(NC(=S)NCCO)c1cn(-c2ccccc2)nc1-c1ccccc1	24	0%	49*	33%	2
CCOc1cc2sc(N3CCC(C(=O)Nc4ccc(C)cc4)CC3)nc2cc1Br	55*	x	149*	x	102
COc1ccc2c(c1)C(C1C(=O)CCCC1=O)c1ccccc1O2 (stereo not given)	-4	u	-16	-13%	-20
O=C(Nc1ccnn1C1CCN(Cc2ccc(O)c(Cl)c2)CC1)C1CCCC1	8	u	-9	2.1µM*	16
COc1ccccc1Oc1ccc(Oc2ccccc2OC)cc1	41*	-28%	45	-23%	-19
Cn1c(=O)cc(OCC(=O)NCc2ccc(F)cc2Cl)c2ccccc21	x	x	x	x	7
COC(=O)c1ccc(C(=O)OC)c(NC(=O)CN2CCN(c3ccccc3OC)CC2)c1	6	-19%	-5	13µM*	17
FC(F)(F)c1cccc(NC(=S)N(CCCN2CCCC2)Cc2cccn2Cc2ccc(Cl)cc2)c1	-5	u	-13	u	-67*
CCCCCNC(=O)C(C1CC1)n1c(=O)c(-c2cc3ccccc3[nH]2)nc2ccccc21 (stereo not given)	x	x	x	x	-13
CCOC1=C2[C@@H](CN(S(=O)(=O)c3ccc(C)cc3)[C@H]2c2cccc3ccccc23)[C@H]2C(=O)N(CC)C(=O)[C@H]2C1	x	x	x	x	-6
Cc1ccc(CC(=O)Nc2nnc(-c3ccc(F)cc3)o2)c(C)c1	-1	-3%	-16	7%	x
CC(C)(C)c1ccc(C(=O)NCCC(=O)NCc2ccc(F)cc2)cc1	x	x	x	x	-82*
Cc1cc(C(=O)COC(=O)CC2Sc3ccccc3NC2=O)c(C)n1-c1ccccc1 (stereo not given)	66*	u	50*	5%	-11
O=S(=O)(Nc1nc2ccccc2nc1N1CCN(c2ccccc2F)CC1)c1ccc(Cl)cc1	-3	23%	-5	x	-28
COc1cc(-c2noc(C)c2-c2ccc3[nH]ccc3c2)cc(OC)c1OC	-2	10µM*	-4	u	x
CCN=C1NN=C(c2ccc(C)cc2)CS1	38*	-48%	106*	63%	11
CCCn1cc(S(=O)(=O)CC(=O)Nc2ccc(OCC)cc2)c2ccccc21	-1	20%	-11	13µM*	20
COC(=O)Nc1ccc(S(=O)(=O)N2CCC(C(=O)N(C)C3CCCCC3)CC2)cc1	1	u	-7	u	-28
